Gal4-VP16 FLuc: inhibits Gal4-VP16 luciferase reporter, ROR gamma counter-screen; 3.5% of 310,000 active; Potency, µM (doses to about 53.6 µM), for the others: top-dose activity, negative = inhibition, usual class: inhibitors; Drosophila S2 Gal4-VP16 UAS-luciferase, luminescence, 20 h;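 also: Gal4-VP16 expression switched on by copper sulfate through the metallothionein promoter; potency is read from the fitted curve at half-maximal effect; nearly all actives have a fitted effect of over 50% in size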
FBPA coupling cs: inhibits coupling enzyme system, counter-screen for aldolase hits; 0.67% of 290,000 active; activity change, negative = inhibition, % at 58.2 µM, hits read low; coupling enzyme system counterscreen, AmpLite Red fluorescence; in the data active = activity change below about -30%
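Counterscreen lacking aldolase: glyceraldehyde-3-phosphate coupling-enzyme reagent preincubated 10 min at RT with compound (at 57.5 uM final), then substrate/coupling system with AmpLite Red added; fluorescence read at 525/598 nm after 20 min RT.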
TSHR antag: human thyrotropin receptor antagonism. 0.2% of 330,000 active. activity change, negative = inhibition, % at 11.5 µM. TSHR-expressing cells, TSH-stimulated cAMP HTRF, 2 h; stronger effect = lower value. AID 504810;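 active = activity change below a set negative limit, meaning inhibition stronger than a set level, cut at about -70% in these data; inconclusive = activity change between two set negative limits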
Target sequence (P16473 whole entry, looked up): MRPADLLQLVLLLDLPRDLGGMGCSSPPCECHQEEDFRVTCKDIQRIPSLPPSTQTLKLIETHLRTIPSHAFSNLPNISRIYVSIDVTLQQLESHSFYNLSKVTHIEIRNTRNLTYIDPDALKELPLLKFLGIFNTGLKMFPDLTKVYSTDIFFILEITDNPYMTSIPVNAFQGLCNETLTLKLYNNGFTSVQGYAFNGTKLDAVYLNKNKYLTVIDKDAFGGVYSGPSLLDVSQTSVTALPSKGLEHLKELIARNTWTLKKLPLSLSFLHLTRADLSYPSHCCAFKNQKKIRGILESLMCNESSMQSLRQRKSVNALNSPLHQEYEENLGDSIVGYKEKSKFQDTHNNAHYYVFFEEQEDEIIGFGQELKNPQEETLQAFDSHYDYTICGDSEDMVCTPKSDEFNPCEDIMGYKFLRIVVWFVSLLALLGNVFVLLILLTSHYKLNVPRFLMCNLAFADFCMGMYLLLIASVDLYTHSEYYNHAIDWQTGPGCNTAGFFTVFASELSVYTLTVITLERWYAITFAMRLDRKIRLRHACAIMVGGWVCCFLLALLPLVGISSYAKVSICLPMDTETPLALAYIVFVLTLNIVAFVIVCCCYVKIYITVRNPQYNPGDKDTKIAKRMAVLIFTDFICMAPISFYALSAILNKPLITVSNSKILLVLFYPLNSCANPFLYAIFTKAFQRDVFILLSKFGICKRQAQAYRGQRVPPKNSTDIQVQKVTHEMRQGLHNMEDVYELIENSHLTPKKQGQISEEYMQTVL
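Read-out is FRET at 665 nm (cryptate excitation 337 nm) from a cryptate-tagged anti-cAMP antibody, competed by cell cAMP against cAMP-d2. Compounds are tested on freshly harvested TSHR cells challenged with 4nM TSH (EC80) for 2 hours at 37 deg C.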
RORgamma inh: inhibitors of mouse ROR gamma transcriptional activity; P51450; AID 2551; Potency, µM (highest dose often 53.6 µM), for the others: at the highest dose activity change, negative = inhibition, most hits filed as inhibitors; 5.4% of 310,000 active; Drosophila S2 Gal4-RORgamma UAS-luciferase reporter, 20 h; also: potency is read from the fitted curve at half-maximal effect; nearly all actives have a fitted effect of over 60% in size
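Stable Schneider cell line, Gal4 DNA-binding domain fused to ROR gamma, UAS-luciferase. Cmpd 1 hr RT → CuSO4 700 uM final → 20 hr RT → luciferase reagent 10 min → luminescence.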
ELG1 DNA repair: inhibitors of ELG1-dependent DNA repair in HEK293T cells | HEK293T ELG1-luciferase reporter, luminescence, 16 h; DNA damage induced by 5-fluorouridine | Potency, µM (doses to about 46.1 µM), for the others: at the highest dose activity change, negative = inhibition, usual class: inhibitors | 2.3% of 330,000 active; also: potency is read from the fitted curve at half-maximal effect; nearly all actives have a fitted effect of over 55% in size
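Cells (2,000 per well) received 5-fluorouridine plus test compound or DMSO and were incubated 16 hr at 37 °C, 5% CO2. Luciferase activity was read by luminescence 30 min after ONE-Glo addition; signal suppression marked inhibition of damage-induced ELG1 function.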
ELG1 FLuc counter: luciferase inhibition in cell-free luciferin readout for ELG1 hits; shares compounds with ELG1 DNA repair; cell-free firefly luciferase luminescence counter-screen, ViewLux; Potency, µM (top dose mostly 46.1 µM), inactives show top-dose activity change, negative = inhibition, most hits filed as inhibitors; 3% of 350 active; also: potency is read from the fitted curve at half-maximal effect
ELG1-Luc inh: human ELG1 repair inhibition, luciferase-tagged ELG1 confirmation | shares compounds with ELG1 DNA repair | HEK293T ELG1-luciferase levels, luminescence; cells co-treated with 5-fluorouridine | Potency, µM (highest dose often 46.1 µM), inactives show top-dose activity change, negative = inhibition, most hits filed as inhibitors | 68% of 670 active; also: potency is read from the fitted curve at half-maximal effect; nearly all actives have a fitted effect of over 55% in size
ELG1 MMS Luc: inhibits ELG1-dependent repair under MMS stimulation in HEK293T cells | shares compounds with ELG1 DNA repair | HEK293T luciferase-tagged ELG1 level, MMS stimulated | Potency, µM (highest dose often 46.1 µM), for inactives: at the top dose activity change, negative = inhibition, hits mostly inhibitors | 53% of 670 active | AID 624249; also: potency is read from the fitted curve at half-maximal effect; nearly all actives have a fitted effect of over 60% in size
ELG1 5FU viab: confirmation of ELG1 repair inhibitors: viability with 5FU; 670 tested, under 10 active; shares compounds with ELG1 DNA repair; Potency, µM (top dose mostly 46.1 µM), for the others: at the highest dose activity change, negative = viability loss, hits mostly cytotoxic; cell viability with 5-FU, ELG1-dependent repair;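 also: ELG1-luc HEK293T cells cotreated with 5-fluorouridine at 10 µM final; potency is read from the fitted curve at half-maximal effect; viability measured 16 h after compound addition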
ELG1 MMS viab: confirmation of ELG1 repair inhibitors: viability with MMS. shares compounds with ELG1 DNA repair. Cell viability with MMS, ELG1-dependent DNA repair. Potency, µM (highest dose often 46.1 µM), inactives show at the highest dose activity change, negative = viability loss, most hits filed as cytotoxic. 33% of 670 active;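 also: ELG1-luc HEK293T cells co-treated with 10 µM MMS; potency is read from the fitted curve at half-maximal effect; viability read 16 h after compound addition; nearly all actives have a fitted effect of over 60% in size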
Cell viab unstim: unstimulated viability counter-screen for ELG1 repair hits; shares compounds with ELG1 DNA repair; cell viability counter-screen, unstimulated, luminescence; Potency, µM (doses to about 45.9 µM), for the others: top-dose activity change, negative = loss of viability, usual class: cytotoxic; 8% of 900 active; AID 624252;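 also: potency is read from the fitted curve at half-maximal effect; compound exposure lasted 16 hours before reading; nearly all actives have a fitted effect of over 55% in size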
FLuc biochem: counter-screen for ELG1 repair inhibitors: firefly luciferase inhibition; purified firefly luciferase, luminescence counter-screen; Potency, µM (top dose mostly 57.5 µM), inactives show at the highest dose activity, negative = inhibition, most hits filed as inhibitors; 10% of 350 active; shares compounds with ELG1 DNA repair; also: potency is read from the fitted curve at half-maximal effect
* hit, by the source's call; ? = inconclusive; . = no result shown. Hits are enriched below; roughly 8% of the tested compounds scored in any of these assays. Unless noted, calls follow the shape of the dose curve; as a rule, active = well fitted curve in the direction sought with a large enough effect; inconclusive = small, poorly fitted or top-dose-only effect, or another doubt; inactive = no such curve, though single readings can be large; an effect the other way counts as inactive or inconclusive. % is scaled to controls: 0 for no effect and ±100 for the full control effect.

SMILES	Gal4-VP16 FLuc	FBPA coupling cs	TSHR antag	RORgamma inh	ELG1 DNA repair	ELG1-Luc inh	ELG1 MMS Luc	ELG1 5FU viab	ELG1 MMS viab	Cell viab unstim	others
CC1CCN(S(=O)(=O)c2cc(C(=O)Nc3ccccn3)ccc2Br)CC1	.	.	-18	.	?	.	.	.	.	.
CC(C)(C)c1ccc(C(=O)NNc2ncccc2-n2cccc2)cc1	?	-1	-11	?	3.3µM*	6%	30%	-6%	-2%	-2%
Cc1ccc(NC(=O)CCCc2ccccc2)c([N+](=O)[O-])c1	7%	-2	-8	29%	?	.	.	.	.	.
O=C(Nc1nnc(-c2ccccc2Cl)o1)c1ccc(S(=O)(=O)N2CCCCCC2)cc1	0.4µM*	12	-18	0.45µM*	1µM*	?	?	-1%	-10%	?	ELG1 FLuc counter=9%;FLuc biochem=-3%
COc1ccc(CCn2c(N3CCN(C)CC3)nc3c2c(=O)[nH]c(=O)n3C)cc1	-5%	-4	11	-7%	-1%	.	.	.	.	.
Cc1cc(C(=O)COC(=O)C2=COCCO2)c(C)n1-c1ccccc1	.	.	-4	.	?	.	.	.	.	?	ELG1 FLuc counter=11µM*;FLuc biochem=0.092µM*
COc1cccc(NC(=O)C2CCN(S(=O)(=O)c3ccc4[nH]c(=O)ccc4c3)CC2)c1	-10%	-1	21	-8%	-4%	.	.	.	.	.
COc1ccc(C(=O)N2CCc3ccc(NC(=O)c4ccccn4)cc3C2)cc1F	-11%	-1	17	?	?	.	.	.	.	.
O=C(NCc1ccccn1)Nc1ccccc1F	5%	0	7	23%	?	.	.	.	.	.
COc1cc(C(=O)Nc2ccccc2NC(=O)c2cc(OC)c(OC)c(OC)c2)cc(OC)c1OC	1%	0	-8	8%	3.3µM*	3.1µM*	0%	?	10%	?
COc1cccc(/C(C)=N/NC(=O)c2ccc(N(C)C)cc2)c1	3%	2	26	?	?	.	.	.	.	.
CC(NC(=O)c1ccccc1NC(=O)CN1CCN(c2ccccc2O)CC1)c1ccccc1 (stereo unspecified)	.	.	0	.	2.3µM*	5.6µM*	?	?	?	-18%
O=C(CC1OC(=O)c2ccccc21)Nc1cc(Cl)ccc1N1CCOCC1 (stereo unspecified)	.	.	.	.	4.1µM*	?	-1%	4%	2%	-7%
O=C1CCc2cc(NS(=O)(=O)c3ccccc3)cc3c2N1CC3	.	.	2	.	28%	.	.	.	.	3%	ELG1 FLuc counter=26%;FLuc biochem=1%
CCOC(=O)C1CCCN(S(=O)(=O)CCNC(=O)c2ccc3c(c2)OCO3)C1 (stereo unspecified)	.	.	-7	.	-4%	.	.	.	.	.
COc1ccc(CN2CCN(CC(=O)Nc3ccccc3C(=O)NC3CC3)CC2)cc1F	.	.	-6	.	2.6µM*	7.1µM*	?	?	0%	1%
O=C(/C=C/Nc1ccc(F)c(F)c1)c1ccc(Br)cc1	-6%	1	-5	10%	?	.	.	.	.	.
COc1ccc(CCNC(=O)CN2c3cccc4cccc(c34)S2(=O)=O)cc1OC	3%	1	20	?	2.6µM*	?	20%	?	-1%	?
COc1cc(/C=N/NC(=O)c2ccc(CN3c4cccc5cccc(c45)S3(=O)=O)cc2)cc(OC)c1O	-1%	1	4	5%	3.3µM*	3.5µM*	22µM*	?	25µM*	?
CC1CCCCC1NC(=O)CN1C(=O)NC(C)(c2ccc(OC(F)F)cc2)C1=O (stereo unspecified)	-2%	5	-4	6%	-9%	.	.	.	.	2%	ELG1 FLuc counter=1%;FLuc biochem=4%
CCC(=O)N1CCc2cc(Br)cc(S(=O)(=O)N3CCC(C(=O)NCCCOC(C)C)CC3)c21	8%	3	27	-8%	1.6µM*	7.9µM*	15%	?	4%	-2%
ICC[n+]1csc2ccccc21	.	.	.	.	.	.	.	.	.	-1%
NC(=O)c1ccccc1NS(=O)(=O)c1ccccc1	3%	1	16	-3%	1%	.	.	.	.	.
Clc1ccc(-c2c[n+](Cc3ccc(Cl)c(Cl)c3)c3n2CCC3)cc1	?	-1	-1	39%	-13%	.	.	.	.	.
COc1ccccc1OCC(=O)N1CCN(C(=O)c2ccco2)CC1	-4%	.	0	-7%	?	.	.	.	.	.
CSc1ccc(C(=O)c2[nH]c(=O)[nH]c2C)cc1	-1%	.	10	5%	?	.	.	.	.	?	ELG1 FLuc counter=171%;FLuc biochem=?
O=C(COc1ccccc1Cl)Nc1ccc(-c2nc3ccccc3s2)cc1	.	.	.	.	.	.	.	.	.	?
O=C(NN=C(Cc1ccccc1)Cc1ccccc1)c1ccc(F)cc1	?	3	1	?	18%	.	.	.	.	.
Cc1ccc(C(=O)Nc2cccc(C(=O)N/N=C/c3ccc(O)cc3)c2)cc1	?	1	-7	-17%	?	.	.	.	.	.
COc1ccc(C2C(C#N)=C(N)SC(N)=C2C#N)cc1OC	0%	-25	2	9%	-15%	.	.	.	.	.

Compound activity as filed in PubChem BioAssay.
